Source: PubChem (National Center for Advancing Translational Sciences (NCATS))
VACV mCherry inh = vaccinia inhibition (mCherry reporter). actives 0.63% (n = 310,000). Potency, µM (series often up to 36.5 µM), usual class: inhibitors. Vaccinia virus mCherry reporter infection, fluorescence. AID 720579; calls by dose curve; tested in A549 cells; note: nearly all actives have a fitted effect of over 35% in size
MARV entry inh = inhibitors of Marburg virus binding or cell entry | Marburg virus pseudotyped entry inhibition, cell reporter | Potency, µM (top dose mostly 37.8 µM), actives largely listed as inhibitors | actives 1.8% (n = 300,000); calls by dose curve; tested in HEK293 cells
FMDV antiviral = foot and mouth disease virus antiviral activity; FMDV antiviral cell-based qHTS; Potency, µM (top dose mostly 57.9 µM), actives largely listed as inhibitors; AID 1159524; actives 1.2% (n = 410,000); calls by dose curve; tested in HEK293T cells; note: read-out not given here; nearly all actives have a fitted effect of over 45% in size
LASV entry inh = Lassa virus entry inhibition; AID 540256; Lassa virus pseudotype entry inhibition, cell reporter; Potency, µM (doses to about 37.9 µM), actives largely listed as inhibitors; actives 1.2% (n = 300,000); calls by dose curve; tested in HEK293 cells; note: nearly all actives have a fitted effect of over 50% in size
VACV Venus inh = inhibitors of vaccinia virus (Venus reporter) | Vaccinia virus Venus reporter expression, fluorescence | Potency, µM (doses to about 36.5 µM), usual class: inhibitors | actives 0.46% (n = 330,000) | AID 720580; calls by dose curve; tested in A549 cells; note: nearly all actives have a fitted effect of over 30% in size
HCMV inh = blocks human cytomegalovirus replication | HFF cells, HCMV-luciferase reporter, 72 h; active compounds read low | activity change, negative = inhibition, % at 57.5 µM | AID 1259415 | actives 4.5% (n = 410,000); in the data active = activity change below about -60%; inconclusive = no clear call, values can overlap the other calls; inactive = above about -39%
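Two-dose cell screen: HFF monolayers treated with compounds and infected with luciferase-expressing HCMV at 1 PFU/cell, 72 h at 37C, then lysed for luciferase measurement.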
Hits are given with their value; - = inactive; ? = inconclusive; . = no result shown; + = active, no number; ! = not active in a repeat; [ ] = dose if it differs, or a comment. Sampled rows, rich in hits. Any-hit rate of the full collection: about 6.5%.

SMILES	VACV mCherry inh	MARV entry inh	FMDV antiviral	LASV entry inh	VACV Venus inh	HCMV inh
Cn1c(=O)c2ncn(CC(=O)Nc3ccc(N4CCOCC4)cc3)c2n(C)c1=O	.	-	-	-	.	-
CC1CCCN(C(=O)N2c3ccccc3Sc3ccccc32)C1 (centres undefined)	.	?	-	?	.	-68
CCOc1ccc(C(C(=O)NCC2CCCO2)N(Cc2cccs2)C(=O)c2snc(C(N)=O)c2N)cc1 (centres undefined)	-	-	-	?	-	-68
C(=NNc1ccc2ccccc2n1)c1ccccn1	1.8µM	.	7.9µM	.	?	-101
CCOC(=O)C1(CCc2ccccc2)CCN(Cc2ccc(OC)cc2)CC1	-	?	-	?	-	-
Cc1nn(Cc2ccc(Cl)cc2)c(C)c1NC(=O)c1noc2c1CCc1ccccc1-2	?	-	40µM	-	?	-
COc1cc(Br)c(/C=C/c2ccc3cccc(O)c3n2)cc1OC	.	.	-	.	.	-86.7
Nc1ccc(-c2nc3ccc(-c4nc5ccccc5o4)cc3[nH]2)cc1	-	7.1µM	-	-	-	-
CCOC(=O)C1(CCc2ccccc2)CCN(Cc2csc(C(C)=O)c2)CC1	-	?	13µM	-	?	?
COc1cccc(OCCCN2CCN(S(=O)(=O)c3ccc(NC(C)=O)cc3)CC2)c1	.	6.5µM	14µM	8.2µM	.	-81
C[n+]1c2ccccc2nc2ccc(NCCO)cc21	-	?	?	?	-	-80.7
CCOC(=O)N1CCN(c2nc(-c3cccc(OC)c3)cc(C(F)(F)F)n2)CC1	.	?	-	?	.	-
COc1c(Cl)cc(C(=O)Nc2cccc(-c3nc4ccccc4[nH]3)c2)cc1Cl	-	.	?	?	-	?
COc1cccc(/C(O)=C2\C(=O)C(=O)N(CCN(C)C)[C@@H]2c2ccc(Br)cc2)c1	.	-	.	.	.	.
CC1(C(=O)NS(=O)(=O)Cc2ccccc2)CCN1C(=O)Cc1ccccc1 (centres undefined)	-	.	-	.	-	-
COc1ccccc1/C=C/C=N/N1CCN(c2ccccn2)CC1	.	-	?	-	-	-64.1
COc1ccc(CN2CCC(n3nccc3NC(=O)c3cccc(F)c3)CC2)cc1O	-	-	-	-	-	-87
C#CCN1C(=O)CC[C@@]23C1=NC(C(=O)OC)=C(C(=O)OC)[C@@H]2N(Cc1ccccc1)c1ccccc13	.	-	.	.	.	.
N#Cc1cc(S(=O)(=O)c2ccccc2)c(N)[nH]c1=O	.	-	-	-	.	-
CCN(CC)c1ccc(NC(=O)C2COc3ccc(OC)cc3C2)c(C)c1 (centres undefined)	?	.	?	?	?	-79
O=C(Cn1cc(COc2ccc([N+](=O)[O-])cc2)nn1)c1ccc(O)cc1	.	.	.	-	.	.
O=C(/C=C/c1ccccc1)Nc1nc(-c2cccs2)ns1	-	-	-	-	-	-
CN(CCC#N)C(=O)COC(=O)c1ccccc1C(=O)c1ccc(Cl)c([N+](=O)[O-])c1	-	?	?	?	-	-97.4
CC(=O)c1ccc(N2CCN(C(=O)c3cc(-c4cccnc4)nc4ccc(Br)cc34)CC2)cc1	-	?	-	?	-	-
Cc1ccc(-c2nc3cc(C(C)C)ccc3o2)cc1NC(=O)c1cc([N+](=O)[O-])ccc1N1CCOCC1	-	?	-	-	-	?
SMILES	VACV mCherry inh	MARV entry inh	FMDV antiviral	LASV entry inh	VACV Venus inh	HCMV inh
Cc1cc(C(C)(C)C)cc(C)c1Cn1c2[n+](c3ccc(C(F)(F)F)cc31)CCCCC2	-	?	28µM	13µM	-	-95
CCc1ccc2oc(C(=O)Nc3cc(Cl)ccc3OC)cc(=O)c2c1	-	-	-	-	-	-
O=C(CCS(=O)(=O)c1ccccc1)Nc1nnc(-c2ccco2)o1	11µM	-	-	-	?	-
Nc1ccccc1NC(=O)OCc1ccccc1	.	.	.	.	.	-
CCOc1ccc(CCN2C(=S)N([C@@H](Cc3ccc(O)cc3)CN3CCC[C@@H]3CN3C(=S)NC[C@@H]3CC(C)C)C[C@@H]2Cc2ccc(O)cc2)cc1	?	.	-	.	?	-63.4
COC(=O)c1cc(CNC(=O)c2ccccc2F)cc(NC(=O)c2ccccc2OC)c1	-	.	?	.	-	.
COCc1ccc(CN2Cc3ccccc3OC(c3ccccc3OC)C2)o1 (centres undefined)	-	.	-	.	-	.
CC(=O)N1CCCc2cc(S(=O)(=O)N3CCCC(C(=O)NCc4ccc(C)cc4)C3)ccc21 (centres undefined)	-	.	?	?	-	-72.4!
COc1ccc(-n2c(=S)[nH]c3cc(C(=O)NCCCN4CCCC4=O)ccc3c2=O)cc1OC	-	-	-	-	-	-99.1
CN(C)C(CNC(=O)c1ccc(-c2ccccc2)cc1)c1ccccc1 (centres undefined)	-	11.2µM	-	-	-	-
Cc1cc(-c2nnc3n2N=C(c2ccccc2Br)CS3)n[nH]1	-	-	-	-	-	-
COc1ccc(-c2noc(C(C)NC(=O)c3ccco3)n2)cc1 (centres undefined)	-	-	-	-	-	-
CC(=O)Nc1cc(-c2ccc(C(=O)NC3CC3)cc2)cn2c(-c3cccc(C(F)(F)F)c3)cnc12	?	.	25µM	.	?	-
CCN(Cc1ccccc1)c1ccccc1	-	.	-	.	-	-
O=C(NCCCn1ccnc1)c1nn2c(C(F)(F)F)cc(-c3ccc(Br)cc3)nc2c1Cl	?	?	35µM	-	?	-
CC(C)(O)C#Cc1ccc(CN2CCc3nnc(CNC(=O)c4cccc(F)c4)n3CC2)cc1	-	.	-	.	-	.
CN(C)c1ccc(NC(=O)Cn2cc3c(n2)CCCC3)cc1	-	.	-	.	-	-99
CC(C)C[C@@H](CN1CCCC1CN1C(=S)NC[C@@H]1Cc1ccccc1)N1C[C@H](Cc2ccc(O)cc2)N(CC2CCCCC2)C1=S (some centres undefined)	-	.	-	.	-	-73
Cc1cc(C)n(-c2ccc(C(=O)Nc3cccc(S(=O)(=O)N(C)C)c3)cc2)n1	-	?	22µM	?	-	-96
c1csc(CNc2nc(-c3cccs3)nc3ccccc23)c1	-	-	-	-	-	-61
CC(C)Oc1ccc(Br)cc1/C=N\NC(N)=S	5.6µM	?	?	?	7.9µM	?
O=C(CNC(=O)c1cccc(Br)c1)N/N=C/c1cn[nH]c1-c1ccccc1	-	?	-	?	-	-
Cc1ccc(NC(=O)Cn2c(=O)oc3cc(S(=O)(=O)N4CCC(C)CC4)ccc32)cc1C	-	-	-	.	?	-68.6
O=S(=O)(NCc1ccncc1)c1ccccc1	.	-	-	-	.	?
Cc1ccc(-c2nc(CSCC(=O)N3CCCC3)c(C)o2)cc1	.	-	-	-	.	?
SMILES	VACV mCherry inh	MARV entry inh	FMDV antiviral	LASV entry inh	VACV Venus inh	HCMV inh
CCC(=O)Nc1nc2ccccc2n1Cc1ccc(C)cc1	-[1.46 µM]	-	-	-	-	?
COc1cccc(C(=O)NCC(c2ccc(N(C)C)cc2)N2CCOCC2)c1OC (centres undefined)	-	.	-	-	-	-
Oc1ccc(C[C@H]2CNC(=S)N2C[C@H]2CCCN2C[C@H](Cc2ccccc2)N2C[C@H](Cc3ccc(O)cc3)N(CC3CCCCCC3)C2=S)cc1	-	.	-	.	-	?
COc1cc(C(=O)/C=C/c2cccnc2)ccc1O	3.55µM	?	?	?	8.91µM	-
CN(Cc1ccc(OCC(O)CN2CCCCC2)cc1)Cc1ccnc2ccccc12 (centres undefined)	?	.	?	.	?	-66
O=[N+]([O-])c1cnccc1Nc1cccc(F)c1	-	?	-	-	-	-
O=C(CN1C(=O)COc2ccc(S(=O)(=O)N3CCCCC3)cc21)NCCc1ccc(Cl)cc1	-	.	-	-	-	?
